Compounds without any hit were thinned out: in the full panel of roughly 83,000, 20% have a hit.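 The endpoint reported here, percent growth, reads 100 for growth as untreated, 0 for no net growth and -100 for all cells dead.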 Unmarked numbers belong to inactive results. The source made the active and inactive calls.
tested on: HCT-15 colon; assay: NCI-60 one-dose screen, 48 h (100 = growth as untreated, 0 = no growth, -100 = all killed); conditions: 10 µM unless noted
Procedure: Growth inhibition of the HCT-15 human tumor cell line is measured as a screen for anti-cancer activity. Cells are grown in 96 well plates and exposed to the test compound for 48 hours. Compounds are tested at a single concentration, which is 10^-5 M for most compounds. The reported endpoint is percent growth (GI% or GIPRCNT), where numbers from 0 - 100% represent growth inhibition, and numbers from -100% - 0 represent cell death. For example, a value of 40 represents 60% growth inhibition. A value of 0 means no net growth occurred over the course of the experiment. A value of -40 indicates 40% of cells at the beginning of the experiment died by the end of the experiment. A value of -100 means all cells are dead at the end of the experiment.
NCI-60 Human Tumor Cell Lines Screen was performed using the standard one-dose NCI protocol, which is described in more detail at https://dtp.cancer.gov/discovery_development/nci-60/default.htm.
Compounds with GIPRCNT values below 10 were considered active. Activity score was based on GIPRCNT using the following formula: […]
Score is 0 for GIPRCNT values of 100 or above, 50 for GIPRCNT values of 0, and 100 for GIPRCNT values of -100.

SMILES | growth
CN1C(=O)N(C)C2C1NN=c1s/c(=C\c3ccc([N+](=O)[O-])cc3)c(=O)n12 (stereo not given) | 37.6%
NCCNc1nc2ccccc2c2c(=O)c3cc(F)cc(Cl)c3sc12 | -83.4% (active)
COc1ccc(CCN2C(=O)CCSC2=S)cc1 | 12.4%
N#Cc1c(N)nc2c(c1N)C(c1ccc(F)cc1)c1ccc(N)cc1O2 (stereo not given) | 100%
COc1ccc(Cn2c(Br)c3c(c2-c2cc(OC)c(OC)c(OC)c2)CCc2sc(NC(=O)c4ccc(OC)cc4)nc2-3)cc1 | 98.3%
Cc1ccc2nc(NC(=O)CSC(=S)N3CCN(c4ccccc4)CC3)sc2c1 | 97%
FC(F)(F)c1cccc(Nc2nc(-c3ccccc3)nc3ncccc23)c1 | 17.6%
COc1cccc2cc(N(C)c3nc(C)nc4ccsc34)ccc12 | 0.625% (active)
COc1ccc(/C=C2\SC(=Nc3ccccc3)NC2=O)cc1 | -44.5% (active)
COc1cccc(C2=NN3C(C2)c2ccccc2OC3c2ccc(/C=C3\SC(=O)NC3=O)cc2)c1 (stereo not given) | 95.2%
COC(=O)/C(CCC=C(C)C)=C1\[C@@H](OC(C)=O)C[C@@]2(C)[C@H]1C[C@@H](O)[C@H]1[C@@]3(C)CC[C@H](NC(=O)c4cnccn4)[C@@H](C)[C@@H]3CC[C@@]12C | 96.3%
COc1ccc(Nc2cc(C)nc(NCc3ccccc3)n2)cc1 | 26.1%
COc1ccc(-n2c(C(O)c3ccccc3)nn(CN3CCOCC3)c2=S)cc1 (stereo not given) | 113%
CC1(C)CC2(C)OC2C2(C1)N=NC(=Nc1ccccc1)O2 (stereo not given) | 9.91% (active)
COc1ccccc1N1CCN(C(CNS(=O)(=O)c2ccc(Cl)cc2)c2cccnc2)CC1 (stereo not given) | 49%
COc1ccc(Cn2cc(Cn3cc(C=C4C(=O)NC(=O)NC4=O)c4ccccc43)nn2)cc1 | 85.9%
C[C@@H](C(=O)NCCCC#Cc1cnc(Nc2ccc(C#N)cc2)nc1NC1CC1)N(C)C(=O)/C=C/CN(C)C | 29.9%
CCN1C(=O)N(CC)C2Nn3c(s/c(=C\c4ccccc4F)c3=O)=NC21 (stereo not given) | 26.5%
CC1=C(C(=O)OCC2CCN(C(=O)OC(C)(C)C)CC2)[C@@H](c2cccc(C#N)c2)C2=C(CC(C)(C)CC2=O)N1 | 19.5%
COc1ccc(N2C(=O)CC(c3cc(OC)c(OC)c(OC)c3)C3C2=NC(=O)N3C)cc1 (stereo not given) | 102%

SMILES | growth
O=C1NC(=O)C(=Cc2cn(Cc3cn(Cc4ccc(Cl)cc4Cl)nn3)c3ccccc23)C(=O)N1 | 90.4%
CN1C(=O)N(C)C2C1NN=c1s/c(=C\c3ccc(Cl)cc3Cl)c(=O)n12 (stereo not given) | 15.8%
Nc1ccc(-c2ccc(-c3ccccc3N)c3[nH]c4ccccc4c23)cc1 | 19.5%
NCCNc1nc2ccc(F)cc2c2c(=O)c3cc(F)ccc3sc12 | 20.9%
CN=c1ccc2nc3ccc(N)cc3sc-2c1 | 30.3%
Cc1c(C(=O)OCCO)cc(-c2ccc(Cl)cc2)n1-c1ccc(Cl)cc1Cl | 53.6%
Cc1ccc2sc3c(NCCCNCCO)nc4ccccc4c3c(=O)c2c1 | -8.68% (active)
CCCCNc1nc(NC(C)(C)C)nc(NC(C)(C)C)n1 | 57.6%
O=C1NC(=S)NC(=O)C1=Cc1cn(Cc2cn(Cc3cccc4ccccc34)nn2)c2ccccc12 | 100%
CSc1nc2c(c(=O)n1C)N=C1c3ccccc3C(=O)C1C(c1ccccc1)N2 (stereo not given) | 62.4%
COc1ccc(-c2cn[nH]c2-c2cc(OC)c(OC)c(OC)c2)cc1OCc1ccccc1 | 23.7%
COc1ccc(Cn2c(Br)c3c(c2Br)-c2nc(N)sc2CC3)cc1 | 29.9%
O=C(CCc1nnc2sc(-c3ccc(Cl)cc3Cl)nn12)c1nc2ncccc2[nH]1 | -40.2% (active)
Cc1c(-c2csc(-n3nc(C(F)(F)F)cc3C(F)(F)F)n2)no[n+]1[O-] | 95.4%
COc1ccc(Nc2nc(N/N=C/c3ccc(O)cc3)nc(Nc3ccc([N+](=O)[O-])cc3)n2)cc1 | 107%
CN(C)CCNc1cc(-c2ccccc2)nc2ccccc12 | 6.92% (active)
COc1ccc(C2NCCc3c2[nH]c2ccccc32)cc1CN1CCN(c2ccc(F)cc2)CC1 (stereo not given) | 8.26% (active)
O=C(Nc1ccc(N2CCNCC2)cn1)c1[nH]ncc1Nc1ncnc2sccc12 | 69.7%
CCCCCCc1cc2cc(-c3nc4ccccc4[nH]3)c(=Nc3ccccc3C)oc2cc1O | 31.2%
Cc1ccc(Nc2nc(N)c3ccccc3n2)cc1Cl | 49.9%

Source: PubChem BioAssay (NCI)
